Screening data: PubChem BioAssay, several laboratories
A selection: hits, their analogues and other compounds. The true share with any hit is near 3.7%.
Anthrax LF inh2 = anthrax lethal factor protease inhibition; inhibition, % at 10 µM; 0.12% of 360,000 active; P15917; multiplex microsphere protease cleavage assay, LF; note: plate controls were buffer without enzyme for full effect and enzyme alone for no effect
BoNT F protease = blocks Botulinum neurotoxin F light chain protease. Multiplex microsphere protease cleavage assay, flow cytometry. inhibition, % at 10 µM. 0.22% of 360,000 active; in the data active = inhibition above about 35%, passing the limit was not always enough; inconclusive = no clear call, values can overlap the other calls; note: plate controls were buffer without enzyme for full effect and enzyme alone for no effect
BoNT A protease = blocks Botulinum neurotoxin A light chain protease; multiplex microsphere protease substrate cleavage, flow cytometry; 0.17% of 360,000 active; inhibition, % at 10 µM; note: plate controls were buffer without enzyme for full effect and enzyme alone for no effect
Bead autofluor = flagged as autofluorescent in microsphere protease counterscreen | compound autofluorescence counterscreen, microsphere flow cytometry; active compounds read high | fluorescence intensity (concentration not given with the values) | 3.1% of 360,000 active; in the data active = fluorescence intensity above about 16000; inconclusive = no clear call, values can overlap the other calls
MazF activator = activators of E. coli MazEF toxin-antitoxin RNase; AID 504720; activation, % at 20 µM; P0AE70; 0.32% of 350,000 active; FAM/BHQ RNA-DNA oligo cleavage fluorescence, 5 h; in the data active = activation above about 50%
Target sequence (P0AE70 whole entry, looked up): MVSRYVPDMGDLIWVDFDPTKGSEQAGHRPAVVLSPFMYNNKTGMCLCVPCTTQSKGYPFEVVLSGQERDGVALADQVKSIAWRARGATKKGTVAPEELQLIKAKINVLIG
* hit, by the source's call; ? = inconclusive; nt = no result shown. Cut-off read from the data, not from the text of the source, unless noted: active = inhibition above about 30%; inconclusive = no clear call, values can overlap the other calls; inactive = below that.

SMILES | Anthrax LF inh2 | BoNT F protease | BoNT A protease | Bead autofluor | MazF activator
CC(C)Nc1nc(Nc2ccc(C#N)cc2)c2sccc2n1 | -3 | -2 | -1 | 3811 | nt
N#CC(C(=O)NCCc1ccccc1)c1nc2ccccc2nc1N1CCCCC1 (configuration not stated) | 7 | 5 | 4 | 2547 | 150*
O=C(O)CSc1nc2c(c(=O)[nH]1)CCCC2 | -2 | -9 | -8 | 24867* | 3
Cc1csc(Sc2ccc([N+](=O)[O-])cc2C(=O)OCC(=O)NC2CCCC(C)C2C)n1 (configuration not stated) | 0 | 0 | 0 | 16483* | 3
CCOC(=O)c1ccccc1NC(=O)CSc1nnc(COc2ccccc2C)n1C | -1 | 7 | ? | 17960* | -10
COCCCNC(=O)c1ccc2c(=O)n(CC3CCCO3)c(=S)[nH]c2c1 (configuration not stated) | -7 | -4 | 0 | 16266* | -9
O=S(=O)(Nc1ccc2c(c1)nc1n2CCN(Cc2ccccc2)C1)c1ccccc1 | -12 | -15 | 3 | 7297 | 2
Cc1ccc(NC(=S)NC(=O)c2c(-c3ccccc3Cl)noc2C)cc1 | 0 | -1 | ? | 22637* | -3
Nc1cc(=O)[nH]c(=O)n1-c1cccc(F)c1 | -2 | -4 | 0 | 2155 | 5
COc1cc(NC(=O)c2cc(Cl)ccc2Cl)ccc1-c1cc2ccccc2oc1=O | 0 | 6 | 3 | 22732* | -5
CCN(CC)S(=O)(=O)c1cccc(C(=O)Nc2ccc(C#N)cc2)c1 | 0 | -4 | -1 | 16843* | -3
Cc1cc(C(=O)Nc2nc3ccc(S(C)(=O)=O)cc3s2)c(C)o1 | -5 | 0 | 2 | 22296* | -6
O=[N+]([O-])c1cc2c(c([N+](=O)[O-])c1)Nc1ccccc1O2 | -14 | 0 | -1 | 4137 | 9
Cc1ccc(-n2c(COc3c(C)cccc3C)nnc2SCC(=O)Nc2nccs2)cc1 | 6 | -1 | 0 | 7812 | -16
Cc1cc(-c2nc3ccccc3s2)ccc1N | -4 | -9 | 0 | 3699 | 9
C=CCn1c(O)c2ccc(C(=O)N=NC(=O)COc3ccccc3F)cc2c1O | 1 | 4 | -3 | 6740 | 0
CC(C)(C)c1ccc(C(=O)NCCC(=O)NCc2ccc(F)cc2)cc1 | -3 | 0 | 0 | 3151 | 11
COc1cccc(/C=N/N2CCN(c3ccccc3OC)CC2)c1 | -5 | -5 | -4 | 24263* | -3
CCCCC(c1nc2ccccc2[nH]1)n1c(-c2ccccc2)nc2ccccc21 (configuration not stated) | -8 | -7 | 0 | 6083 | nt
CC(=O)C1=C(c2cccc([N+](=O)[O-])c2)N(C(C)=O)n2c(C)nnc2S1 | 0 | -6 | 0 | 2622 | 52*
COC(=O)c1sccc1NC(=O)c1cc(-c2cc(C)ccc2C)nc2ccccc12 | -3 | 2 | 3 | 21965* | -7
C[C@H](NC(=O)Nc1cccc(C(F)(F)F)c1)C(=O)O | -3 | -4 | ? | 21298* | 15
COc1ccccc1Oc1coc2cc(OCC(N)=O)ccc2c1=O | 19 | 41* | 0 | 3638 | 2
O=C(Nc1ccc(S(=O)(=O)Nc2nccc(C3Cc4ccccc4C(=O)O3)n2)cc1)c1ccccc1 (configuration not stated) | -2 | 2 | 1 | 23166* | 1
Cn1nnnc1Sc1ncnc2scc(-c3ccsc3)c12 | -8 | 0 | 0 | 3512 | 0
SMILES | Anthrax LF inh2 | BoNT F protease | BoNT A protease | Bead autofluor | MazF activator
Clc1ccccc1N1CCN(Cc2ccc3c(c2)OCO3)CC1 | 13 | 32 | 2 | 3384 | 1
CCOC(=O)N1CCC(NC(=O)C2CCCN(C(=O)c3cc4sccc4n3C)C2)CC1 (configuration not stated) | -4 | 2 | 0 | 4333 | 12
O=S(=O)(Cc1ccccc1)Nn1cnnc1 | 0 | -1 | 0 | 22495* | 6
Cc1ccc(-c2nnc(Nc3ccccc3)c3ccccc23)cc1S(=O)(=O)NCC1CCCO1 (configuration not stated) | -1 | 3 | 3 | 21430* | 4
OC(c1ccccc1)C(O)C(c1ccccc1)N1CCCCC1 (configuration not stated) | -6 | -6 | 0 | 3990 | 11
CCCCn1nnnc1C(c1cc2ccccc2o1)N1CCN(C(=O)OC(C)(C)C)CC1 (configuration not stated) | 5 | 3 | -1 | 4648 | nt
CN1C[C@@H]2[C@@H]3C(=O)N(Cc4ccccc4)C(=O)[C@@H]3[C@](Cc3ccccc3)(C1=O)N2C(=O)c1ccc(C(F)(F)F)cc1 | 7 | -3 | 0 | 3899 | -10
C#CCn1c(=NC(=O)c2sc3ccccc3c2Cl)sc2cc(S(N)(=O)=O)ccc21 | 4 | -3 | 2 | 10485 | 63*
CCS(=O)(=O)N1Cc2cc(C(=O)NCC3CC3)nc(-c3cccc(-c4cccnc4)c3)c2[C@@H]1CCO | -5 | 0 | 0 | 6333 | nt
CN(C)CCNC(=O)C1CCCNC1=O (configuration not stated) | 0 | -3 | ? | 22891* | -6
COC(=O)CCCCC1SCC2NC(=O)NC21O (configuration not stated) | 4 | 79* | 10 | 4177 | 9
CCOC(=O)c1cc(C#N)c(Oc2cccc(C(F)(F)F)c2)nc1-c1ccccc1 | -2 | -1 | 0 | 2655 | -2
Nn1c(SCC(=O)Nc2cccc(F)c2)nnc1C1CCCCC1 | -3 | 4 | 1 | 22029* | 0
COc1cccc(-c2nc(CS(=O)(=O)CC(=O)NCCCc3ccccc3)c(C)o2)c1 | -2 | 2 | 0 | 6143 | -1
Cc1[nH]c(=O)[nH]c(=O)c1NC(=O)c1cccs1 | -6 | 2 | 2 | 21903* | 7
C=CCn1c(SCC(=O)O)nc2sc(CC)cc2c1=O | -8 | 3 | 0 | 4544 | 7
COc1ccc(OCc2nn3c(-c4cccc(OC)c4)nnc3s2)cc1 | -3 | -1 | 0 | 5771 | 11
COc1cc(/C=C2\SC(=S)N(CCC(=O)N3CCCCC3)C2=O)cc(OC)c1OC | 28 | 18 | 30* | 5345 | 8
O=C1CCC(C(=O)OCC(=O)N2N=C3/C(=C/c4ccccc4)CCCC3C2c2ccccc2)N1 (configuration not stated) | 0 | -1 | ? | 20500* | 1
C=CCn1c(SCC)nc2sc3c(c2c1=O)CCc1ccccc1-3 | -1 | -5 | -2 | 17250* | -2
COC(=O)CN1C(=O)COc2ccc(S(=O)(=O)N3CCCCC3)cc21 | -8 | 6 | 0 | 4147 | 0
COc1ccc(CN(C)C(=O)/C=C/[C@H]2O[C@@H](n3cc(C)c(=O)[nH]c3=O)C[C@@H]2O)cc1OC | 2 | -10 | 0 | 4543 | nt
Cc1nn(CC(=O)Nc2ccccc2)c(=O)c2ccccc12 | nt | nt | nt | nt | 2
Clc1ccc2nc(C(Cl)(Cl)Cl)[nH]c2c1 | 0 | -8 | 0 | 3860 | -9
N#CC(C(=O)NCCc1ccccc1)c1nc2ccccc2nc1N1CCOCC1 (configuration not stated) | -2 | 3 | 1 | 3571 | 928*
